Measured values published in article PMC7862700, “An all-to-all approach to the identification of sequence-specific readers for epigenetic DNA modifications on cytosine”.

Tests used:
Assay in all cases: DAPPL (digital affinity profiling via proximity ligation, sequencing); 10 mM Tris-HCl pH 7.5, 50 mM NaCl, 1 mM DTT, 4% glycerol, room temperature, 30 min; GST-TFs on glutathione beads, 16-mer random dsDNA library, 0.1% formaldehyde crosslink after washing; high values mean tight binding
Conditions in all cases: protein: recombinant; tags: N-terminal GST; dsDNA, one strand shown
FLI1 = target: T1, FLI1 (Homo sapiens, UniProt Q01543 1-452)
T1 sequence: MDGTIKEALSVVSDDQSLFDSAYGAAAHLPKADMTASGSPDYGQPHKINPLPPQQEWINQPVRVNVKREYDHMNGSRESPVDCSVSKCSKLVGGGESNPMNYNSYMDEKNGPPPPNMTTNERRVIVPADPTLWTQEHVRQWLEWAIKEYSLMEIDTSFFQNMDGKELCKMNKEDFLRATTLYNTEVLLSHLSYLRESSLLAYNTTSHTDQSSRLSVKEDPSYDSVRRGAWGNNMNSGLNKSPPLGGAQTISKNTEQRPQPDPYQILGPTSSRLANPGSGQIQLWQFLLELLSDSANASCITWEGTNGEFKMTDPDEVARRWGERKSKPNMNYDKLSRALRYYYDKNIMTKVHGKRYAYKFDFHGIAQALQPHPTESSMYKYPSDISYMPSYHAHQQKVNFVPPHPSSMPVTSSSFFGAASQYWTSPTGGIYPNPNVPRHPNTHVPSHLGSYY
In short: (§1)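 GST fusions of human transcription factors were expressed in yeast and captured with glutathione beads. Once given DNA barcodes and pooled alongside a tag-only sample, they were incubated for 30 min at room temperature with 200 nmole of a random double-stranded 16-mer DNA library in Tris/NaCl/DTT/glycerol buffer, then washed, crosslinked (0.1% formaldehyde), proximity-ligated, PCR-amplified and sequenced on an Illumina NextSeq500. The binding signal of each hexamer is its read frequency for a factor divided by its frequency for the tag-only sample.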

ELK1 = target: T2, ELK1 (Homo sapiens, UniProt P19419 1-428)
T2 sequence: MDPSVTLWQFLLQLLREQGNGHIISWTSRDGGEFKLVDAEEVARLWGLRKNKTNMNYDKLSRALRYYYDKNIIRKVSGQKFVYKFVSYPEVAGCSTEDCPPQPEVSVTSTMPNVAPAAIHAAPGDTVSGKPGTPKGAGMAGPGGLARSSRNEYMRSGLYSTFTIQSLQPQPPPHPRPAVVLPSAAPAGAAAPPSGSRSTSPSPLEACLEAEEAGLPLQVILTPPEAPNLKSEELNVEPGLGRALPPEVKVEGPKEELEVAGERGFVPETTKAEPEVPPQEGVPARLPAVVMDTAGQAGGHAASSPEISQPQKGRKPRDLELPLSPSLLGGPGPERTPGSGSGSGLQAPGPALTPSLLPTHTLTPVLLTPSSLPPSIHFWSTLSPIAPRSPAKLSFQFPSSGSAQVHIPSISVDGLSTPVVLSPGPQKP
In short: as §1

GABPA = target: T3, GABPA (Homo sapiens, UniProt Q06546 1-454)
T3 sequence: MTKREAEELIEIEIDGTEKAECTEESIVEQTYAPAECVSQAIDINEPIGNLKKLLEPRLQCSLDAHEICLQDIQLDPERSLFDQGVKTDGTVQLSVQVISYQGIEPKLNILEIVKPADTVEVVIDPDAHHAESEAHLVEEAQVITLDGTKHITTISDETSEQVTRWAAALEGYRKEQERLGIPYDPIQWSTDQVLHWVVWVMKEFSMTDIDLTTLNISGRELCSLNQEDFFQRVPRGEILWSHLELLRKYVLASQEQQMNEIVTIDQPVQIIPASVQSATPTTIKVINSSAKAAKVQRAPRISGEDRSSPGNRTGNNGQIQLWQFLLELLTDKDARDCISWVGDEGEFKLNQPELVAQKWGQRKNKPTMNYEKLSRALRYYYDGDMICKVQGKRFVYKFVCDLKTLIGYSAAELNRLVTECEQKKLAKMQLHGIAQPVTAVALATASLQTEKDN
In short: as §1

ERG = target: T4, ERG (Homo sapiens, UniProt P11308 1-479)
T4 sequence: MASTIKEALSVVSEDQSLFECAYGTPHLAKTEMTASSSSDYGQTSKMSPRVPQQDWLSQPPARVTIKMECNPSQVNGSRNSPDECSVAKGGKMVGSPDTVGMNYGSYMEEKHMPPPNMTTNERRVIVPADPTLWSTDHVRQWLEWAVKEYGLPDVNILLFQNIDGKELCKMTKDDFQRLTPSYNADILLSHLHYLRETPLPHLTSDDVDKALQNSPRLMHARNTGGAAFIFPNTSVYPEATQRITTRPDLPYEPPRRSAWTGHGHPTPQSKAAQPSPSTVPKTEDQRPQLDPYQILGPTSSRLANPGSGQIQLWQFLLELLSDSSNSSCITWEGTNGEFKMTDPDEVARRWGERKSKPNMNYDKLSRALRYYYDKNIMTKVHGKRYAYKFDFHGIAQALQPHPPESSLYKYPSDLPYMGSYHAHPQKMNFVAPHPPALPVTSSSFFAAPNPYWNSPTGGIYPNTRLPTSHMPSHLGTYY
In short: as §1

ELF1 = ELF1 (Homo sapiens, UniProt P32519 1-619)
Sequence of ELF1 (P32519 whole entry): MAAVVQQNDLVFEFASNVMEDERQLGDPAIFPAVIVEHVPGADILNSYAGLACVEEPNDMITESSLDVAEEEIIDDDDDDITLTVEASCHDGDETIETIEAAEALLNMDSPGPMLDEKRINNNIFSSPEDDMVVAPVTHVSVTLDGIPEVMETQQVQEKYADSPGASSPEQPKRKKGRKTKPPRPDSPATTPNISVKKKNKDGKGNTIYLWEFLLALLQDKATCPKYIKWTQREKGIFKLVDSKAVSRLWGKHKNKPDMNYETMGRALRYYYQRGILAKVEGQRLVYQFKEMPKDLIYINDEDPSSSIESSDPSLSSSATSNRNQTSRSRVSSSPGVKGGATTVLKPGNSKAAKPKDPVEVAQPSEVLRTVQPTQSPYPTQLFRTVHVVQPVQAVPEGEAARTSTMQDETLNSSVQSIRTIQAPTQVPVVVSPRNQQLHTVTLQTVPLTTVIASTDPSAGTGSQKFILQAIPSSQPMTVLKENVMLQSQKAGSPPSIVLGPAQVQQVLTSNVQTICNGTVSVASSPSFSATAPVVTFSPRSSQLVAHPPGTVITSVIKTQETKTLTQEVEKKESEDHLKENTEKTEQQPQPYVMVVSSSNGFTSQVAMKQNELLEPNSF
In short: as §1

EHF = target: T5, EHF (Homo sapiens, UniProt Q9NZC4 1-300)
T5 sequence: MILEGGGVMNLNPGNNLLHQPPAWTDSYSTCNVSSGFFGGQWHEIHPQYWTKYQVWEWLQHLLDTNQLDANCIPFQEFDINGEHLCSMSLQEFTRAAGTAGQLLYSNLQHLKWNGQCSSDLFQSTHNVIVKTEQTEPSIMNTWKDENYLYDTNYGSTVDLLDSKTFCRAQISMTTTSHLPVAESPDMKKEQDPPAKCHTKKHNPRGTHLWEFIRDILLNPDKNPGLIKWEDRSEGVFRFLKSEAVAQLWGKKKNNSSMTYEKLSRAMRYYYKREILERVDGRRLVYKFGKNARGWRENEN
In short: as §1

SPI1 = SPI1 (Homo sapiens, UniProt P17947 1-270)
In short: as §1

SPIB = SPIB (Homo sapiens, UniProt Q01892 1-262)
Sequence of SPIB (Q01892 whole entry): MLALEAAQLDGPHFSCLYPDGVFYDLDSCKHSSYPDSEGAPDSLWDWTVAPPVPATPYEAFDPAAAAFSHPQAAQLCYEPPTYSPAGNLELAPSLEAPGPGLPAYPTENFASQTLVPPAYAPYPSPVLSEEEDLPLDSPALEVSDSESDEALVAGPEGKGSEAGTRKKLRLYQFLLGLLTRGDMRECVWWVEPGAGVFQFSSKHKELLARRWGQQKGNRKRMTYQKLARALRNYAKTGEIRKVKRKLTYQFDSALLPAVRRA
In short: as §1

ELK3 = target: T6, ELK3 (Homo sapiens, UniProt P41970 1-407)
T6 sequence: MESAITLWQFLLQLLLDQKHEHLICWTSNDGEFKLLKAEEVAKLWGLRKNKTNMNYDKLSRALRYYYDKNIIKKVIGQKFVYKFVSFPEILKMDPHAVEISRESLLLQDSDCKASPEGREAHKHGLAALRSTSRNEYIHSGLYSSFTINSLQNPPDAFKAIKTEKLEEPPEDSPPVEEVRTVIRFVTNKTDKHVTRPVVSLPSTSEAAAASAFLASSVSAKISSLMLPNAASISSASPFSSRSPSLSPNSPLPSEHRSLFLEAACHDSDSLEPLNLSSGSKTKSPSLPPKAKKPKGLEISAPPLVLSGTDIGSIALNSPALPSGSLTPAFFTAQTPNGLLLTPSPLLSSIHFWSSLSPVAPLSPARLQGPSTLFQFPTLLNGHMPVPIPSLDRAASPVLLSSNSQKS
In short: as §1

In the case of TGCTCA, the binding signal (FLI1) is reported as 1.32 fold enrichment (6-mer frequency, TF over GST control), the binding signal (ELK1) is reported as 1.28 fold enrichment (6-mer frequency, TF over GST control) and the binding signal (GABPA) is reported as 1.34 fold enrichment (6-mer frequency, TF over GST control). For the same sequence, the binding signal (ERG) was 1.41 fold enrichment (6-mer frequency, TF over GST control), the binding signal (ELF1) was 1.41 fold enrichment (6-mer frequency, TF over GST control) and the binding signal (EHF) was 1.36 fold enrichment (6-mer frequency, TF over GST control). The binding signal (SPI1) was 1.27 fold enrichment (6-mer frequency, TF over GST control), the binding signal (SPIB) was 1.35 fold enrichment (6-mer frequency, TF over GST control) and the binding signal (ELK3) was 1.19 fold enrichment (6-mer frequency, TF over GST control).
